# Of roughly 8,800 targets only a part is listed; those with a hit were picked by preference. About 0.5% of all pairs of compound and target were hits. Values without a mark were called inactive.
# Key:
# Experiment in all cases: log2 fold change, soluble protein after heating vs DMSO (PISA); higher = thermal stabilisation; K562 lysate, 10 uM; active = over 0.2 and 3.5 SD of the protein, either way, in both replicates (recomputed)
# pictilisib = compound: CS(=O)(=O)N1CCN(Cc2cc3nc(-c4cccc5[nH]ncc45)nc(N4CCOCC4)c3s2)CC1 [pictilisib]
# Procedure, shortened: (§1)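 Dounce homogenisation of K562 pellets in PBS pH 7.4 with 1 mM MgCl2 produced a crude extract, used at 1 mg/mL protein. Exposure to 10 μM compound lasted 30 min, and aliquots were then heated for 3 min across 48°C-58°C, pooled and brought to 0.5% NP-40 at 4°C. The supernatant after 21,000xg for 90 min was quantified by TMTpro 16plex LC-MS/MS with channel sums equalised. Duplicate values are given as log-two fold change in thermal stability relative to solvent controls.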
# bafetinib = compound: Cc1ccc(NC(=O)c2ccc(CN3CC[C@H](N(C)C)C3)c(C(F)(F)F)c2)cc1Nc1nccc(-c2cncnc2)n1 [bafetinib]
# Procedure, shortened: as §1
# lapatinib = compound: CS(=O)(=O)CCNCc1ccc(-c2ccc3ncnc(Nc4ccc(OCc5cccc(F)c5)c(Cl)c4)c3c2)o1 [lapatinib]
# Procedure, shortened: as §1
# duvelisib = compound: C[C@H](Nc1ncnc2nc[nH]c12)c1cc2cccc(Cl)c2c(=O)n1-c1ccccc1 [duvelisib]
# Procedure, shortened: as §1
# tozasertib = compound: Cc1cc(Nc2cc(N3CCN(C)CC3)nc(Sc3ccc(NC(=O)C4CC4)cc3)n2)n[nH]1 [tozasertib]
# Procedure, shortened: as §1
# dasatinib = compound: Cc1nc(Nc2ncc(C(=O)Nc3c(C)cccc3Cl)s2)cc(N2CCN(CCO)CC2)n1 [dasatinib]
# Procedure, shortened: as §1
# [1] = compound: Cn1cc(-c2ccc3c(c2)CCN3C(=O)Cc2cccc(C(F)(F)F)c2)c2c(N)ncnc21
# Procedure, shortened: as §1
# [2] = compound: NC(=O)c1cnc(N[C@@H]2CCCC[C@@H]2N)nc1Nc1cccc(-n2nccn2)c1
# Procedure, shortened: as §1
# [3] = compound: C[C@H](C1=CC=C(C=C1)C(=O)NC2=C3C=CNC3=NC=C2)N
# Procedure, shortened: as §1
# gandotinib = compound: Cc1cc(Nc2cc(CN3CCOCC3)c3nc(C)c(Cc4ccc(Cl)cc4F)n3n2)n[nH]1 [gandotinib]
# Procedure, shortened: as §1
# [4] = compound: Cc1cccc(CC(=O)N2CCc3c2ccc(-c2cn(C)c4ncnc(N)c24)c3F)n1
# Procedure, shortened: as §1
# [5] = compound: NC1(c2ccc(-c3nc4ccn5c(=O)[nH]nc5c4cc3-c3ccccc3)cc2)CCC1
# Procedure, shortened: as §1
# crizotinib = compound: C[C@@H](Oc1cc(-c2cnn(C3CCNCC3)c2)cnc1N)c1c(Cl)ccc(F)c1Cl [crizotinib]
# Procedure, shortened: as §1
# doramapimod = compound: Cc1ccc(-n2nc(C(C)(C)C)cc2NC(=O)Nc2ccc(OCCN3CCOCC3)c3ccccc23)cc1 [doramapimod]
# Procedure, shortened: as §1
# nilotinib = compound: Cc1cn(-c2cc(NC(=O)c3ccc(C)c(Nc4nccc(-c5cccnc5)n4)c3)cc(C(F)(F)F)c2)cn1 [nilotinib]
# Procedure, shortened: as §1
# [6] = compound: Cc1nc(Nc2n[nH]c3c2CN(C(=O)N[C@H](CN(C)C)c2ccccc2)C3(C)C)c2sccc2n1
# Procedure, shortened: as §1
# [7] = compound: Cc1ncc(-c2ccnc(Nc3ccc(S(C)(=O)=O)cc3)n2)n1C(C)C
# Procedure, shortened: as §1
# quisinostat = compound: Cn1cc(CNCC2CCN(c3ncc(C(=O)NO)cn3)CC2)c2ccccc21 [quisinostat]
# Procedure, shortened: as §1
# tipifarnib = compound: Cn1cncc1[C@@](N)(c1ccc(Cl)cc1)c1ccc2c(c1)c(-c1cccc(Cl)c1)cc(=O)n2C [tipifarnib]
# Procedure, shortened: as §1
# [8] = compound: NC(=O)Nc1cc(-c2cccc(F)c2)sc1C(=O)N[C@H]1CCCNC1
# Procedure, shortened: as §1
# Chain of UniProt O14810 (O14810 whole entry, looked up): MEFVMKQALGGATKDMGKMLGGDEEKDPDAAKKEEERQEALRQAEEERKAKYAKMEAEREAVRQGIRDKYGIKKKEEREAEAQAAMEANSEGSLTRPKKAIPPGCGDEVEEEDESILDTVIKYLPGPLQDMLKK
# Chain of UniProt P53355 (P53355 whole entry, looked up): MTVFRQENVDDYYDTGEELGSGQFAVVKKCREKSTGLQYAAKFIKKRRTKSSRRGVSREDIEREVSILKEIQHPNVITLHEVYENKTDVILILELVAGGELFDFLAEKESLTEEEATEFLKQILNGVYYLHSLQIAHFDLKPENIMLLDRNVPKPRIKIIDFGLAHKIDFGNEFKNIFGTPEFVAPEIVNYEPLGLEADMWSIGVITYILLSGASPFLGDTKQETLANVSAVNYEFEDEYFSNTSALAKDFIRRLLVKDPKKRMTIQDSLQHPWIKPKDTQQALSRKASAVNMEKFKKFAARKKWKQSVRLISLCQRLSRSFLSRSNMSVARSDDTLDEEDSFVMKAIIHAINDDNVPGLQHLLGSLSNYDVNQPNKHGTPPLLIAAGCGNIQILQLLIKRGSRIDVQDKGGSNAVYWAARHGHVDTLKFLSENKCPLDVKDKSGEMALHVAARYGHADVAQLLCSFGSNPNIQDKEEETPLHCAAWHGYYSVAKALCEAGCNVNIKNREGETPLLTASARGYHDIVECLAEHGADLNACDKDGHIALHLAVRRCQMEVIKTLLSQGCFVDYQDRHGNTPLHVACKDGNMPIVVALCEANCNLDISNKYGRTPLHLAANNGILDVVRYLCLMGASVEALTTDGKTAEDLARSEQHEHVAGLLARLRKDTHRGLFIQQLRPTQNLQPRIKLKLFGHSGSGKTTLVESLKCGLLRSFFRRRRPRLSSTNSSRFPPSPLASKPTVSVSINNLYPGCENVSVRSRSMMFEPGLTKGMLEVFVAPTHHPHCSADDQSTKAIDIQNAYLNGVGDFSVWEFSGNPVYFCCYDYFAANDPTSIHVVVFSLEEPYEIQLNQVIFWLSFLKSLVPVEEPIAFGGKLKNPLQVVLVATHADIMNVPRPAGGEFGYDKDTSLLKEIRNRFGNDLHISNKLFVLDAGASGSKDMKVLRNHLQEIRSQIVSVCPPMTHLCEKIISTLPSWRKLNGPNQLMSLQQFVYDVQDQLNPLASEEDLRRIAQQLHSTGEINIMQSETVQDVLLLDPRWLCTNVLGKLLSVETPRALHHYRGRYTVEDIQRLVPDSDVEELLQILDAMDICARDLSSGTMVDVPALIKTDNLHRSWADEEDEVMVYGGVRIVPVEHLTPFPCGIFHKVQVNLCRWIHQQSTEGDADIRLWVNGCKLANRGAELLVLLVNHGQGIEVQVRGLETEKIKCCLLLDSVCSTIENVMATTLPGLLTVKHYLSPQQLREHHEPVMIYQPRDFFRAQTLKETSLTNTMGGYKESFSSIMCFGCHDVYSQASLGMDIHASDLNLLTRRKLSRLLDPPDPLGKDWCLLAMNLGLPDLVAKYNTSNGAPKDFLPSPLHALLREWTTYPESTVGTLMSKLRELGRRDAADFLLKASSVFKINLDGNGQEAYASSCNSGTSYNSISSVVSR
# Chain of UniProt P51530 (P51530 whole entry, looked up): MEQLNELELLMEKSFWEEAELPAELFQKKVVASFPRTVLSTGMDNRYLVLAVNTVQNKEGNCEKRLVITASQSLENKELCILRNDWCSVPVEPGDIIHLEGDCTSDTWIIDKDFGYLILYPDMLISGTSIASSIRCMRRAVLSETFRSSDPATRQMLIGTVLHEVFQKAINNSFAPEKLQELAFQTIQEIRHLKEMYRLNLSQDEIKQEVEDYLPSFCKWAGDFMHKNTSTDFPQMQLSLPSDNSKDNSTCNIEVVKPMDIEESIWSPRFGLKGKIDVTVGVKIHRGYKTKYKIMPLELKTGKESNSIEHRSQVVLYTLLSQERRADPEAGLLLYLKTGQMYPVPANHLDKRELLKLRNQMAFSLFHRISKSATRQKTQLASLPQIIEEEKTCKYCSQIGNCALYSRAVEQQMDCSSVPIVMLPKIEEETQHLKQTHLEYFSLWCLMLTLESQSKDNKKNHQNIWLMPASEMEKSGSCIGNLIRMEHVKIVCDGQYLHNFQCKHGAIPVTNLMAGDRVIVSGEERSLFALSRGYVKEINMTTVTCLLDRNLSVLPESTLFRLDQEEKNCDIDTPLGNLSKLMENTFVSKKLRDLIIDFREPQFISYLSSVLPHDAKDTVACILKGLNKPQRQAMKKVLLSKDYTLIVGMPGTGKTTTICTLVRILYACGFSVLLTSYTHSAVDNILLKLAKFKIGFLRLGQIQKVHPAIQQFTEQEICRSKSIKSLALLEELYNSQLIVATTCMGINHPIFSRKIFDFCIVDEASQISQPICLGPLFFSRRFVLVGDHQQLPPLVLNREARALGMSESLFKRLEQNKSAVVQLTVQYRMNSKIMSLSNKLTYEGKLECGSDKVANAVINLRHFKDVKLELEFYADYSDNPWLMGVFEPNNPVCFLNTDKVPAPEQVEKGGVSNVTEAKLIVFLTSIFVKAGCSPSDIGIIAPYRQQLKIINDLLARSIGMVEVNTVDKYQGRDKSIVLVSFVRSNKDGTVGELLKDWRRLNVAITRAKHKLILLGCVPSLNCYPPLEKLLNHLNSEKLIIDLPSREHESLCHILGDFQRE
# Chain of UniProt Q9BSY9 (Q9BSY9 whole entry, looked up): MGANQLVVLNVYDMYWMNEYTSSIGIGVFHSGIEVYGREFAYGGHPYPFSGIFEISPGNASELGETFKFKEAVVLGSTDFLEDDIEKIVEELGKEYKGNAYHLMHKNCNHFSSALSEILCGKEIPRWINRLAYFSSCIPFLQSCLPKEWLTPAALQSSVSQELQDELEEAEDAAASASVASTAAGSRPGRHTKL
# Chain of UniProt P24311 (P24311 whole entry, looked up): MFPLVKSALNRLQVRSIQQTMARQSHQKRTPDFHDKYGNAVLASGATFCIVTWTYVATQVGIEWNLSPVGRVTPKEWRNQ
# Chain of UniProt P57737 (P57737 whole entry, looked up): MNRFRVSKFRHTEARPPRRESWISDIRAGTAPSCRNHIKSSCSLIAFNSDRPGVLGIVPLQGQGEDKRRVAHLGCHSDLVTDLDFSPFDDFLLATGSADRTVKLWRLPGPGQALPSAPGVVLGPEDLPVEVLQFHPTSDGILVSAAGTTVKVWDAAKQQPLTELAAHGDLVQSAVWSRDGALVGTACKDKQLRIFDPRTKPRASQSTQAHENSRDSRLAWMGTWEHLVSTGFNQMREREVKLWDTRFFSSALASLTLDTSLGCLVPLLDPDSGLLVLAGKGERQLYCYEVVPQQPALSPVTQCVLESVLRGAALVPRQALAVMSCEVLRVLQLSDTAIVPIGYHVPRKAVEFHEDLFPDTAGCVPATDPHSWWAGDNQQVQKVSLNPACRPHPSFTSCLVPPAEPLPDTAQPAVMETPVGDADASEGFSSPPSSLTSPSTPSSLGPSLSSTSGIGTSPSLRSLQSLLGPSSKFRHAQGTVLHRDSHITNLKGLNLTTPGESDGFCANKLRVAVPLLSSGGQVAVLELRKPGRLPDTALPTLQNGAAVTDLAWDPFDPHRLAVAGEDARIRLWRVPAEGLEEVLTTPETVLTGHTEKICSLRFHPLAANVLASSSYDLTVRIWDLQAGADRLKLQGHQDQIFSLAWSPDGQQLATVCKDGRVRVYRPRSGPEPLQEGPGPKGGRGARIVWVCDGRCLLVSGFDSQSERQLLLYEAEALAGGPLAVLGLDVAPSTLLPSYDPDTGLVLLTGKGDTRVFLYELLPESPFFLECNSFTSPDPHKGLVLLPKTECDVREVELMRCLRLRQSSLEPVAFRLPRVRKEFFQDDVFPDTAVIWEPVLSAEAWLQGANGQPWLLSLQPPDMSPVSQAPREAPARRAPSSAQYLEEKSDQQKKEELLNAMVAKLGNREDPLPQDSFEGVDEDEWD
# Chain of UniProt Q5D0E6 (Q5D0E6 whole entry, looked up): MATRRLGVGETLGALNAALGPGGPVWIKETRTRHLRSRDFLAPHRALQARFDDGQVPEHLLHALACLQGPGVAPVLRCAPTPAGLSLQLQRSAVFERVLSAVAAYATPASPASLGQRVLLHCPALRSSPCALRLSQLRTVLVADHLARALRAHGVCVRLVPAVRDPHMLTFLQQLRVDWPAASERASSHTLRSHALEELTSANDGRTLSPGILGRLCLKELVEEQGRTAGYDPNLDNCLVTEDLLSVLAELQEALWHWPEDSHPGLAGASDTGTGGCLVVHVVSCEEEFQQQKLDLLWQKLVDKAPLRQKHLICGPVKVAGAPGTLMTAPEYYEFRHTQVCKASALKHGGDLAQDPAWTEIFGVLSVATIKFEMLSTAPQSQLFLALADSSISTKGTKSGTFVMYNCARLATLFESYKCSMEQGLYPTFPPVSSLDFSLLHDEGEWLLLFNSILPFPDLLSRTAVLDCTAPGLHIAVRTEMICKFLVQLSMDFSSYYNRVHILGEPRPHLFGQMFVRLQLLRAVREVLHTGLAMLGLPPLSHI
# Chain of UniProt Q9Y6M4 (Q9Y6M4 whole entry, looked up): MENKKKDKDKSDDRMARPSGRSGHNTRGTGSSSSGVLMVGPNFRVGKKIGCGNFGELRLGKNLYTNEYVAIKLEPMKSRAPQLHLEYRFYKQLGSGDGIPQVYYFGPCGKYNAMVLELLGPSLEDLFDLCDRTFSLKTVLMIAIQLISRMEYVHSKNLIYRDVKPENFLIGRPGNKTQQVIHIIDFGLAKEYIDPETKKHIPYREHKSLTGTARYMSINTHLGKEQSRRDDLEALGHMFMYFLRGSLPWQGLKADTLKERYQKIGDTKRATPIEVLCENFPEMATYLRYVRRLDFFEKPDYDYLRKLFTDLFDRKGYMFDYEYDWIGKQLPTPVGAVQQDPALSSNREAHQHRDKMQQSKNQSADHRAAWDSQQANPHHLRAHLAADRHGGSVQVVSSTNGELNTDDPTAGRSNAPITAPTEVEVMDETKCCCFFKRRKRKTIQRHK
target,measurement,setting,value
CIC (UniProt I3L1Q4),log2 fold change,pictilisib,0.065
same,log2 fold change,bafetinib,0.021
CPLX1 (UniProt O14810),log2 fold change,lapatinib,-0.095
same,log2 fold change,duvelisib,-0.001
same,log2 fold change,tozasertib,0.167
same,log2 fold change,dasatinib,1.05 (active)
same,log2 fold change,[1],-0.134
same,log2 fold change,[2],0.178
DALRD3 (UniProt Q5D0E6),log2 fold change,lapatinib,0.021
same,log2 fold change,[3],-0.131
same,log2 fold change,gandotinib,-0.087
same,log2 fold change,tozasertib,0.139
same,log2 fold change,[4],0.096
same,log2 fold change,[2],-0.03
same,log2 fold change,[5],0.207
CSNK1G3 isoform 4 (UniProt Q9Y6M4),log2 fold change,lapatinib,-0.035
same,log2 fold change,[2],0.083
DNA2 (UniProt P51530),log2 fold change,crizotinib,-0.046
same,log2 fold change,[3],0.052
same,log2 fold change,duvelisib,-0.02
same,log2 fold change,gandotinib,0.013
same,log2 fold change,tozasertib,-0.07
same,log2 fold change,doramapimod,0.051
same,log2 fold change,[4],-0.017
same,log2 fold change,nilotinib,0.011
same,log2 fold change,[6],0.007
same,log2 fold change,dasatinib,0.069
same,log2 fold change,[7],0.005
same,log2 fold change,[1],0.05
same,log2 fold change,quisinostat,-0.069
same,log2 fold change,tipifarnib,-0.04
same,log2 fold change,[8],0.043
same,log2 fold change,[5],0.067
DAPK1 isoform 3 (UniProt P53355),log2 fold change,lapatinib,0.042
same,log2 fold change,crizotinib,0.022
same,log2 fold change,[3],0.188
same,log2 fold change,duvelisib,0.042
same,log2 fold change,gandotinib,0.058
same,log2 fold change,doramapimod,-0.141
same,log2 fold change,[4],-0.383
same,log2 fold change,nilotinib,-0.061
same,log2 fold change,[6],0.017
same,log2 fold change,dasatinib,-0.052
same,log2 fold change,[7],-0.146
same,log2 fold change,[1],-0.049
same,log2 fold change,quisinostat,-0.135
same,log2 fold change,tipifarnib,0.056
same,log2 fold change,[8],0.812 (active)
same,log2 fold change,[2],-0.103
same,log2 fold change,[5],-0.075
CORO7 (UniProt P57737),log2 fold change,crizotinib,-0.004
same,log2 fold change,[3],-0.139
same,log2 fold change,duvelisib,-0.084
same,log2 fold change,gandotinib,0
same,log2 fold change,tozasertib,0.092
same,log2 fold change,doramapimod,0.016
same,log2 fold change,[4],-0.335
same,log2 fold change,nilotinib,-0.102
same,log2 fold change,[6],0.136
same,log2 fold change,dasatinib,0.024
same,log2 fold change,[7],-0.072
same,log2 fold change,[1],0.119
same,log2 fold change,quisinostat,0.171
same,log2 fold change,tipifarnib,-0.051
same,log2 fold change,[8],0.088
same,log2 fold change,[5],0.183
COX7B (UniProt P24311),log2 fold change,lapatinib,-0.002
same,log2 fold change,crizotinib,0.058
same,log2 fold change,[3],0.025
same,log2 fold change,duvelisib,0.005
same,log2 fold change,gandotinib,0.01
same,log2 fold change,tozasertib,0.035
same,log2 fold change,doramapimod,0.035
same,log2 fold change,[4],0.099
same,log2 fold change,nilotinib,0.001
same,log2 fold change,[6],0.017
same,log2 fold change,dasatinib,-0.008
same,log2 fold change,[7],0.016
same,log2 fold change,[1],0.025
same,log2 fold change,quisinostat,0.047
same,log2 fold change,tipifarnib,0.023
same,log2 fold change,[8],-0.03
same,log2 fold change,[2],-0.047
same,log2 fold change,[5],0
DAZAP1 (UniProt K7EQ02),log2 fold change,nilotinib,-0.221
same,log2 fold change,[6],0.096
same,log2 fold change,[7],0.119
same,log2 fold change,tipifarnib,-0.039
DESI2 (UniProt Q9BSY9),log2 fold change,[3],-0.095
same,log2 fold change,gandotinib,-0.078
same,log2 fold change,tozasertib,-0.095
same,log2 fold change,[4],0.316
